This note sets out measurements from PubChem BioAssay (NCI).

The panel holds about 79,000 compounds, 15% with a hit somewhere; the sample as a whole holds those more often. Unmarked numbers belong to inactive results. Activity calls are given as the source filed them. No stated cut-off is given here; in the data, active means growth inhibition above about 70%; inactive means the rest.

The nature of experiment [1]: NCI Yeast Anticancer Drug Screen. Data for the rad50 strain (AID 155).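 Further: 0% = growth of vehicle-only cultures of the same strain.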 To be noted: S. cerevisiae rad50 strain growth inhibition; at 50.0 µM; hits give high values. The method in brief: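 A DNA repair-deficient yeast mutant serves as the test organism; compound-induced growth inhibition is calculated against vehicle-treated cells.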
The nature of experiment [2]: NCI Yeast Anticancer Drug Screen. Data for the mec2-1 strain (AID 157). Conditions: S. cerevisiae mec2-1 strain, at 50.0 µM, hits give high values. The method in brief: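 Test agents were screened against the mec2-1 yeast strain, with defined DNA repair or cell cycle alteration. Growth was scored as inhibition against vehicle-only controls.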
Experiment [3] is described as follows: NCI Yeast Anticancer Drug Screen. Data for the sgs1 mgt1 strain (AID 161).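 Further: 0% = growth of cultures given vehicle only.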 Conditions: S. cerevisiae sgs1 mgt1 strain, at 50.0 µM, hits give high values. In short, it runs like this:
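Genetically altered yeast, compound exposure, growth inhibition relative to vehicle.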

Experiment [4] can be described thus: NCI Yeast Anticancer Drug Screen. Data for the cln2 rad14 strain (AID 165).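 Further: 0% = growth equal to vehicle treated cultures.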 Conditions: S. cerevisiae cln2 rad14 strain, at 50.0 µM, hits give high values. The method in brief:
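Growth of compound-exposed yeast (cln2 rad14 genotype) measured and expressed as inhibition relative to vehicle.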

A short description of experiment [5]: NCI Yeast Anticancer Drug Screen. Data for the bub3 strain (AID 167). Conditions: S. cerevisiae bub3 mutant strain, at 50.0 µM, hits give high values. In short, it runs like this:
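Inhibition values come from growth of compound-treated mutant yeast normalised to vehicle-treated controls.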

Experiment [6] in a line: NCI Yeast Anticancer Drug Screen. Data for the mlh1 rad18 strain (AID 175). Conditions: S. cerevisiae mlh1 rad18 strain growth inhibition; at 50.0 µM; hits give high values. The method in brief: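 In this whole-cell yeast screen, a strain with altered DNA damage repair is challenged with compound, and its growth is measured against matched vehicle-treated controls.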

As to `Cc1ccc(S(=O)(=O)c2ccc(O)c(C)c2)c(O)c1` (tested in a mixture with another compound), the growth inhibition in experiment [1] is 36.6%; in experiment [2] it was 22.9%; in experiment [3] it was 35.3%; in experiment [4] it was 45.6%; in experiment [5], 33.4%; in experiment [6], 50.2%.

`COC(C(N)=O)c1ccccc1` (stereo not given): the growth inhibition in experiment [1] was -9.8%; in experiment [2] it was -11.3%; in experiment [3] it was -16.4%; in experiment [4], -8%; in experiment [5], 8.7%; in experiment [6] it was -3.45%.

In the case of `Cc1ccccc1NCc1ccccc1[N+](=O)[O-]`, the growth inhibition in experiment [1] was 23.9%; in experiment [2], 11.1%; in experiment [3], 14.8%; in experiment [4], -28.6%; in experiment [5], -14.6%; in experiment [6], 18.9%.

With `CC(C(=O)O)C(C)C(=O)O` (stereo not given), the growth inhibition in experiment [1] is 3.3%; in experiment [2] it was 4.15%; in experiment [3], 9.8%; in experiment [4] it was 6.45%; in experiment [5] it was 5.1%; in experiment [6] it was 14.2%.

As to `CCN(CC)C(=S)Nc1ccc(-c2cc3ccc(O)cc3oc2=O)cc1`, the growth inhibition was -6.95% in experiment [1]; 11.6% in experiment [2]; -5.45% in experiment [3]; 32.9% in experiment [4]; 18.2% in experiment [5]; 6.15% in experiment [6].

For the compound `OC1(c2ccc(-c3ccc(-c4ccc(C5(O)C(c6ccccc6)=C(c6ccccc6)C(c6ccccc6)=C5c5ccccc5)cc4)cc3)cc2)C(c2ccccc2)=C(c2ccccc2)C(c2ccccc2)=C1c1ccccc1`, the growth inhibition in experiment [1] was 1.05%; in experiment [2] it was 4.4%; in experiment [3], 6.8%; in experiment [4], -3.9%; in experiment [5] it was -1.8%; in experiment [6], 2%.

On to `O=P(NC1CCCCC1)(NC1CCCCC1)c1ccccc1`, for which the growth inhibition in experiment [1] was -10.9%; in experiment [2] it was 13.2%; in experiment [3] it was -5.1%; in experiment [4] it was 18.3%; in experiment [5], 13.6%; in experiment [6] it was 1.25%.

Turning to `CCCCNc1nc(Cl)nc(C(F)(F)F)c1N`, the growth inhibition in experiment [1] was 7.35%; in experiment [2], 2.45%; in experiment [3] it was 6.55%; in experiment [4], -29.8%; in experiment [5], 1.4%; in experiment [6] it was 1.35%.

On to `CC1(C)C(=O)/C=C\C(=O)C(C)(C)C(=O)/C=C\C(=O)C(C)(C)C2=CC=C(O2)C(C)(C)C(=O)/C=C\C1=O`, for which the growth inhibition in experiment [1] is 14.9%; in experiment [2] it was 12.2%; in experiment [3], -2.4%; in experiment [4] it was 20.9%; in experiment [5], 7.9%; in experiment [6], 14.4%.

With `O=C(OCC1C2CCC(C2)C1c1ccccc1)c1ccc([N+](=O)[O-])cc1` (stereo not given), the growth inhibition is 1.4% in experiment [1]; 8.5% in experiment [2]; -2% in experiment [3]; -22.7% in experiment [4]; -2.75% in experiment [5]; 10.5% in experiment [6].

With `Cn1c(=O)c2c(nc(N(CCN(N=O)c3nc4c(c(=O)n(C)c(=O)n4C)n3C)N=O)n2C)n(C)c1=O`, the growth inhibition in experiment [1] is -11%; in experiment [2], -4.35%; in experiment [3], -25.7%; in experiment [4] it was -0.3%; in experiment [5] it was -8.85%; in experiment [6], -0.65%.

In the case of `O=C(NC1=C(Cl)C(=O)c2ccccc2C1=O)C(=O)c1c(O)c2ccccc2oc1=O`, the growth inhibition in experiment [1] is 83.5% (active); in experiment [2] it was 85.8% (active); in experiment [3], 87.8% (active); in experiment [4], 84.2% (active); in experiment [5], 84.6% (active); in experiment [6], 91.3% (active).

As for `O=C(O)c1cccc(C(=O)c2ccccc2)c1`, the growth inhibition in experiment [1] was 5.55%; in experiment [2], 6.15%; in experiment [3], 20.4%; in experiment [4], 4.4%; in experiment [5], -11.7%; in experiment [6], 0.7%.

In the case of `COc1cc(OC)cc(N(C)Cc2cnc3nc(N)nc(N)c3c2C)c1`, the growth inhibition in experiment [1] is 0.75%; in experiment [2], 11.7%; in experiment [3], 15.6%; in experiment [4] it was 11.3%; in experiment [5], 12.3%; in experiment [6], -3.45%.

Consider `O=c1c(O)c(-c2cc(O)c(O)c(O)c2)oc2cc(O)ccc12`, for which the growth inhibition in experiment [1] is -35.5%; in experiment [2], -36.8%; in experiment [3] it was -24.3%; in experiment [4], -8.8%; in experiment [5], -32.8%; in experiment [6] it was -29.8%.

Consider `CCOC(=O)c1ccc(NC(=O)CCCCCCCCC(=O)Nc2ccc(C(=O)OCC)cc2)cc1`, for which the growth inhibition in experiment [1] was 7.5%; in experiment [2], -5.6%; in experiment [3] it was -0.85%; in experiment [4] it was -8.45%; in experiment [5], -2.1%; in experiment [6] it was -6.95%.

In the case of `O=C(O)c1ccc2c(Cl)ccc3c2c1CC3`, the growth inhibition in experiment [1] was 11.7%; in experiment [2], -0.8%; in experiment [3] it was 9.05%; in experiment [4] it was -32.5%; in experiment [5] it was -26.2%; in experiment [6], 21.5%.

In the case of `CCCCCCCCCCCCS(=O)(=O)CCC(=O)c1ccco1`, the growth inhibition in experiment [1] was 29.4%; in experiment [2], 20.1%; in experiment [3], -6.8%; in experiment [4] it was 9.3%; in experiment [5], 6.55%; in experiment [6] it was 7.6%.

In the case of `Nc1ccc2cc(S(=O)(=O)O)ccc2c1`, the growth inhibition in experiment [1] is 3.95%; in experiment [2], 14.9%; in experiment [3], -21.1%; in experiment [4], -3.95%; in experiment [5] it was 0.95%; in experiment [6], -6.05%.

Take `NNC(=O)CNc1cccc(Br)c1`: the growth inhibition was -16.1% in experiment [1]; -24.6% in experiment [2]; -6.1% in experiment [3]; 16.9% in experiment [4]; -32.4% in experiment [5]; -11.4% in experiment [6].
